6 sequences from PMC9838217, “Structure of SALL4 zinc finger domain reveals link between AT-rich DNA binding and Okihiro syndrome” can be followed below.

Where a chain is given by its changes, count along the chain named.

What all share (test): HT-SELEX; high values mean tight binding
Details in all cases: protein: recombinant; vector His6-GST; dsDNA, one strand shown

One assay addresses T1, SALL4 ZFC4 WT (HT-SELEX) (Mus musculus, UniProt Q8BX22 870-940).
T1 sequence: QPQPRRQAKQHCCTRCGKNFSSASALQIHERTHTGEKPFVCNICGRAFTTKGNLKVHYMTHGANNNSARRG
The essentials: (§1)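 Purified recombinant mouse SALL4 zinc finger cluster 4 (residues 870–940, 1 µg) was incubated with library DNA (1.5 µg first cycle, 200 ng later) in 100 µl of 10 mM Tris–HCl pH 7.5, 50 mM NaCl, poly(dI-dC) and DTT for 10 min at room temperature, with Ni2+ bead capture and reselection for up to 6 cycles in triplicate. MiSeq reads were scanned for 6-mers. Binding signal is each canonical k-mer's read fraction as fold change relative to the initial random library.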

In assay [1] the target is T2, SALL4 ZFC4 R900W (HT-SELEX) (Mus musculus, UniProt Q8BX22 870-940, R900W).
T2 sequence: T1 sequence with R31W
A digest of the protocol: as §1

The target of assay [2] is T3, SALL4 ZFC4 G921D (HT-SELEX) (Mus musculus, UniProt Q8BX22 870-940, G921D).
T3 sequence: T1 sequence with G52D
The essentials: as §1

In the case of ACTTAG, the binding signal with SALL4 ZFC4 WT (HT-SELEX) stood at 1.38 ± 0.0593 fold-change vs cycle 0; in assay [1], 1.56 ± 0.0417 fold-change vs cycle 0; in assay [2], 1.42 ± 0.0798 fold-change vs cycle 0.

ATGTAC: the figures for the binding signal (with SALL4 ZFC4 WT (HT-SELEX); in assay [1]; in assay [2]) were 1.295 ± 0.0117 fold-change vs cycle 0, 1.38 ± 0.0189 fold-change vs cycle 0 and 1.32 ± 0.0512 fold-change vs cycle 0, respectively.

As to ACAACA, the binding signal with SALL4 ZFC4 WT (HT-SELEX) came to 1.16 ± 0.0181 fold-change vs cycle 0; in assay [1] it was 1.28 ± 0.0315 fold-change vs cycle 0; in assay [2], 1.25 ± 0.0467 fold-change vs cycle 0.

Regarding ATGCAT, the binding signal in the assay with SALL4 ZFC4 WT (HT-SELEX) stood at 1.33 ± 0.0832 fold-change vs cycle 0; in assay [1], 1.27 ± 0.0798 fold-change vs cycle 0; in assay [2], 1.26 ± 0.0876 fold-change vs cycle 0.

With CCGTTA, the binding signal with SALL4 ZFC4 WT (HT-SELEX) was found to be 0.746 ± 0.0254 fold-change vs cycle 0; in assay [1] it was 0.832 ± 0.0409 fold-change vs cycle 0; in assay [2] it was 0.854 ± 0.0323 fold-change vs cycle 0.

CGGTGA: the binding signal in the assay with SALL4 ZFC4 WT (HT-SELEX) was found to be 0.364 ± 0.0107 fold-change vs cycle 0; in assay [1], 0.421 ± 0.0161 fold-change vs cycle 0; in assay [2], 0.548 ± 0.0673 fold-change vs cycle 0.
